Test systems include HCT-15 colon; HT29 colon; SNB-75 CNS; SNB-19 CNS; U251 CNS; PC-3 prostate; SK-MEL-5 melanoma; UACC-62 melanoma; LOX IMVI melanoma; SK-MEL-28 melanoma; EKVX NSCLC; SN12C renal; UO-31 renal; TK-10 renal; ACHN renal; CAKI-1 renal; CCRF-CEM leukemia; MOLT-4 leukemia; A498 renal.
Common to all, as to test: NCI-60 one-dose screen, 48 h (100 = growth as untreated, 0 = no growth, -100 = all killed)
Holding throughout (details): 10 µM unless noted

Compounds without any hit were thinned out: in the full panel of roughly 83,000, 20% have a hit.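 Assay: single dose, 48 h. Readout: percent growth (0 = no net growth; negative = cell death). Active: <10.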 Values without a mark were called inactive. Active and inactive are the calls of the source.

Regarding `C=C1C(=O)O[C@H]2[C@H]1CC/C(CNC(=O)/C=C/c1cccc(OC)c1)=C\CC[C@@]1(C)O[C@@H]21`, the growth is -44.7% (active) with HCT-15 colon; -36.7% (active) in the assay on HT29 colon; 90.1% in the assay with SNB-75 CNS; 55.5% in the assay on SNB-19 CNS; 47.3% in the assay on U251 CNS; 36% in the assay with PC-3 prostate. For the same molecule, the growth with SK-MEL-5 melanoma is 67.8%; in the assay with UACC-62 melanoma, -26.6% (active); in the assay with LOX IMVI melanoma it was 0.442% (active); in the assay with SK-MEL-28 melanoma, -48.7% (active); with EKVX NSCLC, -20.2% (active); in the assay on SN12C renal, 6.02% (active). The growth is -94.6% (active) in the assay with UO-31 renal; -37.7% (active) in the assay with TK-10 renal; -79.7% (active) in the assay on ACHN renal; -71.9% (active) in the assay with CAKI-1 renal; 1.02% (active) in the assay on CCRF-CEM leukemia; -3.23% (active) with MOLT-4 leukemia.
On to `N#C/C(=C\c1ccc(Cl)cc1)n1nnc2cc(F)c(F)cc21`, for which the growth with HCT-15 colon was 2% (active); in the assay on HT29 colon, 9.95% (active); with SNB-75 CNS, 15.9%; in the assay on SNB-19 CNS, 34.5%; with U251 CNS, 18.1%; with PC-3 prostate, 30.9%. Also, the growth in the assay with SK-MEL-5 melanoma is 8.38% (active); with UACC-62 melanoma it was 21%; in the assay with LOX IMVI melanoma it was -63.5% (active); in the assay on SK-MEL-28 melanoma, 29.6%; with EKVX NSCLC, 59.3%; with SN12C renal it was 8.61% (active). The growth was -17.5% (active) in the assay with UO-31 renal; 16.9% with TK-10 renal; 9.15% (active) in the assay on ACHN renal; 18% in the assay with CAKI-1 renal; -8.83% (active) with CCRF-CEM leukemia; 1.3% (active) in the assay on MOLT-4 leukemia.
On to `O=C1c2ccc3c4c(ccc(c24)C(=O)N1CCCNCc1ccccc1F)C(=O)N(CCCNCc1ccccc1F)C3=O`, for which the growth with HCT-15 colon was -60.6% (active); in the assay on HT29 colon, -77% (active); with SNB-75 CNS, -98.2% (active); in the assay with SNB-19 CNS, -64.3% (active); with U251 CNS it was -85.6% (active); in the assay on PC-3 prostate, -59.1% (active). Also, the growth with SK-MEL-5 melanoma was -96.2% (active); with UACC-62 melanoma it was -57.6% (active); with LOX IMVI melanoma it was -71.9% (active); in the assay on SK-MEL-28 melanoma it was -93.6% (active); with EKVX NSCLC, -56.5% (active); in the assay on SN12C renal, -75.7% (active). The growth is -58% (active) with UO-31 renal; -85.8% (active) in the assay with TK-10 renal; -47.1% (active) with ACHN renal; -22.8% (active) with CAKI-1 renal; -11.7% (active) in the assay on CCRF-CEM leukemia; -28.9% (active) in the assay on MOLT-4 leukemia.
Regarding `O=C1Nc2cc(-c3ccc(NS(=O)(=O)c4ccccc4)cc3)ccc2/C1=C/c1ccc[nH]1`, the growth is 62.9% in the assay with HCT-15 colon; 84.2% with HT29 colon; 98.5% in the assay with SNB-75 CNS; 98.1% in the assay with SNB-19 CNS; 97.9% in the assay on U251 CNS; 82.5% in the assay on PC-3 prostate. For the same molecule, the growth in the assay on SK-MEL-5 melanoma was 91.2%; in the assay on UACC-62 melanoma, 89.3%; with LOX IMVI melanoma it was 69.3%; with SK-MEL-28 melanoma it was 108%; in the assay on EKVX NSCLC it was 28.9%; in the assay with SN12C renal, 96.2%. Besides, the growth in the assay on UO-31 renal was 69.2%; in the assay on TK-10 renal, 68.9%; with ACHN renal it was 88.5%; in the assay with CAKI-1 renal, 82.9%; in the assay on CCRF-CEM leukemia, 63.9%; in the assay on MOLT-4 leukemia, 73.1%.
Regarding `NC1[C@H](c2c[nH]c3ccccc23)c2c([nH]c3ccccc23)[C@H]1c1c[nH]c2ccccc12` (stereo not given in full), the growth in the assay with HCT-15 colon was 84.8%; in the assay on HT29 colon it was 97.6%; in the assay on SNB-75 CNS it was 97.2%; in the assay on SNB-19 CNS it was 95.2%; in the assay with U251 CNS, 100%; with PC-3 prostate, 78.3%. Besides, the growth with SK-MEL-5 melanoma was 85.2%; with UACC-62 melanoma, 72.5%; with LOX IMVI melanoma, 90.1%; in the assay with SK-MEL-28 melanoma it was 103%; with EKVX NSCLC, 85.1%; in the assay with SN12C renal it was 88.9%. Moreover, the growth in the assay on UO-31 renal is 80.2%; with TK-10 renal, 119%; with ACHN renal it was 88%; with CAKI-1 renal, 84.8%; in the assay on CCRF-CEM leukemia, 94.5%; in the assay with MOLT-4 leukemia, 80.6%.
`COc1cc(/C=C\c2cc(/C=C\c3ccc(O)c(OC)c3)n(C(=O)COc3ccccc3)n2)ccc1O`: the growth was 9.64% (active) with HCT-15 colon; -33.2% (active) in the assay on HT29 colon; 22.7% in the assay on SNB-75 CNS; 14.8% in the assay with SNB-19 CNS; 8.81% (active) with U251 CNS; 8.49% (active) in the assay on PC-3 prostate. In addition, the growth was -28.8% (active) in the assay on SK-MEL-5 melanoma; 4.88% (active) in the assay with UACC-62 melanoma; 3.23% (active) with LOX IMVI melanoma; 18.4% in the assay on SK-MEL-28 melanoma; 28.1% with EKVX NSCLC; 15.7% with SN12C renal. Further, the growth in the assay with UO-31 renal is 0.475% (active); in the assay on TK-10 renal, 12.7%; in the assay with ACHN renal it was 18%; in the assay with CAKI-1 renal it was 24.2%; in the assay with A498 renal, 11.2%; in the assay with CCRF-CEM leukemia, 6.79% (active).
For the molecule `C/C=C(\C)C(=O)NC1=CC[C@@]2(C)C(=CCC3C2CC[C@@]2(C)C3CC[C@@H]2C(C)N(C)C)C1=O` (stereo not given in full), the growth with HCT-15 colon was -32.5% (active); with HT29 colon, -19.7% (active); in the assay with SNB-75 CNS it was 42.3%; with SNB-19 CNS it was 83%; in the assay with U251 CNS it was 36.3%; in the assay with PC-3 prostate it was 26.2%. The growth with SK-MEL-5 melanoma is -34.7% (active); with UACC-62 melanoma, -16.1% (active); in the assay on LOX IMVI melanoma it was -53.2% (active); with SK-MEL-28 melanoma it was -66.5% (active); with EKVX NSCLC it was 32%; in the assay with SN12C renal, 60.6%. The growth in the assay on UO-31 renal was 1.15% (active); with TK-10 renal, 58.1%; in the assay with ACHN renal it was 65.6%; in the assay on CAKI-1 renal, 63.6%; in the assay on A498 renal, 71.2%; in the assay with CCRF-CEM leukemia, 15.3%. In addition, the growth in the assay with MOLT-4 leukemia was 47%.
Take `COCc1cnccc1NC1CCCCCC1`: the growth was 107% with HCT-15 colon; 90.7% with HT29 colon; 98.1% in the assay on SNB-75 CNS; 104% with SNB-19 CNS; 103% in the assay on U251 CNS; 98.1% in the assay on PC-3 prostate. The growth in the assay with SK-MEL-5 melanoma is 101%; in the assay on UACC-62 melanoma it was 98.7%; in the assay on LOX IMVI melanoma, 100%; in the assay on SK-MEL-28 melanoma, 110%; in the assay on EKVX NSCLC, 102%; in the assay on SN12C renal it was 99.4%. Also, the growth in the assay on UO-31 renal is 86.3%; with TK-10 renal, 94.1%; in the assay with ACHN renal, 108%; in the assay on CAKI-1 renal, 94.4%; in the assay with CCRF-CEM leukemia, 101%; in the assay with MOLT-4 leukemia it was 94.4%.

These data come from PubChem BioAssay (NCI).
